# Screens (PubChem BioAssay)
# FBW7 act – human FBW7 E3 ligase activation, primary screen. AlphaScreen FBW7–phospho-cyclin E peptide binding, activator screen. Q969H0. 0.13% of 650,000 active. normalized activity (activation), % at 26.1 µM; in the data active = normalized activity above about 1.9%;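 also: purified mutant Fbw7 with reduced substrate affinity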
# GPR151 activ – activators of human GPR151. PathHunter beta-arrestin GPR151 cells, luminescence. activation, % at 11.2 µM. 1% of 650,000 active. AID 1508602; in the data active = activation above about 4.9%;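 also: 0% = median of compound wells and 100% = cells with positive control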
# TEAD-YAP inh – TEAD-YAP interaction inhibition | AID 1259422 | HEK-TIYL cells, TEAD-Gal4/YAP UAS-luciferase luminescence | inhibition, % at 9.12 µM | 1.4% of 640,000 active; in the data active = inhibition above about 32%;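 also: 0% = median of test compound wells and 100% = reference inhibitor wells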
# MITF inh – blocks human microphthalmia-associated transcription factor; O75030; AlphaScreen MITF homodimerization, bead proximity signal; inhibition, % at 2.6 µM; 0.91% of 650,000 active; in the data active = inhibition above about 50%;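 also: 0% = vehicle wells with protein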
# Target sequence (O75030 whole entry, looked up): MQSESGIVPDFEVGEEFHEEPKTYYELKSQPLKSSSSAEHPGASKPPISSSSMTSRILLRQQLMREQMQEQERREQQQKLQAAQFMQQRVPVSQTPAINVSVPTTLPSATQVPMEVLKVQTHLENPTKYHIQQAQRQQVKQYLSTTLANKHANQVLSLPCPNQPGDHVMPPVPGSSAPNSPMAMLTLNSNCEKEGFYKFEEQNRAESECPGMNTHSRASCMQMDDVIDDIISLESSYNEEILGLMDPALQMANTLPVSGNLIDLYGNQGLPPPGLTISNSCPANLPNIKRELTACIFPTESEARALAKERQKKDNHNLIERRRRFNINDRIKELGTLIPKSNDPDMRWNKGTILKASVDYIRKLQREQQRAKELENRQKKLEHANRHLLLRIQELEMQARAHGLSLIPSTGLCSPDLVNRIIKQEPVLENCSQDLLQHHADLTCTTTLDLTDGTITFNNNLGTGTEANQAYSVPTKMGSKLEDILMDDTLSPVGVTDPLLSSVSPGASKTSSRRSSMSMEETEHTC
# GPR151 confirm – confirmation of human GPR151 activators; shares compounds with GPR151 activ; GPR151 PathHunter beta-arrestin cells, luminescence, 90 min; % of EA-reagent control over plate median; activation, % at 11.2 µM; 6,700 tested, under 10 active; AID 1508609;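 active = mean percent activation across replicates above the confirmation screen cutoff of 4.91%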
# GPR119 ag – counter-screen for GPR151 activators: effect on human GPR119; shares compounds with GPR151 activ; GPR119 PathHunter beta-arrestin cells, luminescence, 90 min; 0 = compound-well median, 100 = enzyme-acceptor control; AID 1508611; 0.3% of 6,700 active; activation, % at 11.2 µM;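 active = mean percent activation in the counterscreen above 29.09%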;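 also: counterscreen on off-target GPR119 to flag nonselective hits from the GPR151 activator screen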
# The depositor's hits bear a star; / = no result shown. Sampled rows, rich in hits. Any-hit rate of the full collection: about 3.4%.
SMILES,FBW7 act,GPR151 activ,TEAD-YAP inh,MITF inh,GPR151 confirm,GPR119 ag
CCN1C(=O)Cc2cc(NC(=O)c3ccc(C(C)(C)C)cc3)ccc21,0,5.2*,4,12,1,3
COc1ccc(-c2noc(N3CCCC(C(=O)Nc4ccccc4OC)C3)n2)cc1 (stereo unspecified),0,10*,-7,0,0,-1
O=C(/C=C/c1ccc2c(c1)OCCO2)c1ccccc1,0,-1,-55,-1,/,/
Cc1ccccc1-c1nc2cc(NC(=O)c3cc(Br)ccc3Cl)ccc2o1,0,0,-19,9,/,/
CC(=O)c1oc2ccccc2c1NC(=O)CN1CCCCC1,0,5.6*,-5,6,1,-9
COc1cccc(OC)c1C(=O)N1CCN(Cc2ccc3ccccc3c2)CC1,0,4,0,41,/,/
CCN(CC)CCNCC(=O)N1CCCc2ccccc21,0,8.3*,5,20,0,0
Nc1c(-c2nc(-c3ccccc3F)no2)nnn1-c1ccc(F)cc1,0,-1,-45,-13,/,/
CCOC(=O)C1=C(C)N=c2s/c(=C\c3ccc(-c4ccccc4[N+](=O)[O-])o3)c(=O)n2C1c1ccc(Cl)cc1 (stereo unspecified),0,-2,-8,-1,/,/
O=C(NCCc1ccc(Cl)cc1)C(=O)NCc1ccccc1,0,7.4*,5,9,0,16
CCOc1ccc(Nc2nc(N3CCN(C)CC3)c3ccccc3n2)cc1,0,0,-2,19,/,/
Cn1c(=O)c2c(NC(=O)c3c(F)cccc3F)ccnc2n(C)c1=O,0,10*,1,6,-1,3
O=C(C1=CCN(S(=O)(=O)c2ccc(F)cc2)CC1)N1CCc2ccccc21,0,2,-20,-2,/,/
COC(CNC(=O)c1ccc2c(c1)N=C(C)c1ccccc1S2)OC,0,0,10,14,/,/
CCC(=O)Nc1c2c(nc3c1CCC3)CCCC2,0,-1,-3,8,/,/
CCCCCC(=O)N/N=C/c1cccc(OC)c1,0,5.2*,-9,10,0,-3
O=C(NCC1Cc2cccc(-c3ccncc3)c2O1)c1cccc(Cn2cccn2)c1 (stereo unspecified),0,9.0*,2,-3,0,8
O=C(NCCc1c[nH]c2ccccc12)C(c1ccccc1)N1Cc2ccccc2C1=O (stereo unspecified),0,5.2*,0,10,0,-8
C=CCc1cccc(/C=N/NC(=O)CCCO)c1O,0,0,6,29,/,/
CCCCOc1ccc(-c2cc(C(=O)OC)c3ccccc3n2)cc1,0,7.5*,0,2,0,-9
Cc1cc(/C=C(\C#N)C(=O)O)c(C)n1CC(C)C,0,0,12,8,/,/
CSc1ncc(CN2CCN(C3CCCC3)C(CCO)C2)cn1 (stereo unspecified),0,9.7*,3,-1,0,0
O=C(O)c1cc(-c2ccc(Cl)cc2)nc2ccccc12,0,1,-1,3,/,/
CCOC(=O)/C(C(N)=O)=C(\OC)C(=O)CC(=O)c1ccc(C)cc1,0,5.5*,6,5,1,7
CC(=O)Nc1ccc(NC(=O)c2oc3cc(C)c(C)cc3c2C)cc1,0,23*,-10,1,0,0
COc1ccc(-c2ccc(SCC(=O)Nc3ccc(F)c(F)c3)nn2)cc1,0,-1,-43,-1,/,/
O=C(Nc1ccncc1)N1CCOCC1,0,1,9,6,/,/
COc1ccc(CN2CCN(C3CCN(Cc4ccccc4)CC3)CC2)c(OC)c1,1,0,7,38,/,/
